Platelet DG rel: inhibitors of platelet dense granule secretion, primary screen, cell-based, MLPCN, human platelets | 300,000 compounds, 0.22% hits | inhibition, %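 (compounds screened at 7.5 µM in platelet-rich plasma)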 | human platelet-rich plasma, SFLLRN dense granule ATP release, luminescence | AID 1663, 2009;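 active = mean replicate score, as percent of positive control, at or above 50; inconclusive = mean below 50 but at least one replicate at or above 50; inactive = mean and every replicate below 50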
HSF-1 act: HSF-1 activators, primary screen, NIH3T3-HGL cells, MG132 stress, luminescence, single point | NIH3T3-HGL HSF-1 luciferase reporter, 8 h; 100% = twice DMSO control signal | AID 504408, 2011 | activation, % at 9 µM | 300,000 compounds, 1.7% hits;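 active = mean replicate activation of at least 50% with a set share of replicates each reaching 50%; inconclusive = only one of those two conditions met; inactive = mean below 50% and too few replicates reaching it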;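 note: 0% = median of the neutral control wells and 100% = twice that signal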
dFosB act-1: activators of delta FosB homodimer, primary screen, biochemical, fluorescence polarization, TAMRA-CDK5 oligo, single point. Protein FosB (Mus musculus), P13346. purified delta FosB; percent of positive-control signal above neutral wells. activation, % at 25 µM. 340,000 compounds, 0.99% hits;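 active = mean activation above about 17%, with every replicate also reaching it, limit read from the data, passing the limit was not always enough; inconclusive = only one of the two conditions met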
Target sequence (P13346 whole entry, looked up): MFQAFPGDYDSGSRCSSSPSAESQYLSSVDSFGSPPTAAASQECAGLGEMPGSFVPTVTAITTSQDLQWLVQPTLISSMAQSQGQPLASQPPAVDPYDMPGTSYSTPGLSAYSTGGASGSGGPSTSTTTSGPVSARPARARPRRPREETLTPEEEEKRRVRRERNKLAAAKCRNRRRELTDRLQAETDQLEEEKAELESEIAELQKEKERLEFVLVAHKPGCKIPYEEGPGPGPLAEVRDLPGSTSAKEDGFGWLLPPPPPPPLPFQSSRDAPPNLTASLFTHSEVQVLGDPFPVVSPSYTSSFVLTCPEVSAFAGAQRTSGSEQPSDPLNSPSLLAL
HSF1 inh: HSF1 inhibitors in luciferase reporter cells, primary screen, cell-based, NIH3T3, luminescence; activity change, negative = inhibition, % at 7.5 µM (by protocol); NIH3T3-HGL HSE-luciferase, MG132-induced, luminescence 8 h; active compounds read low; 300,000 compounds, 0.77% hits;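 active = more than half of replicate wells show activity change below -50%, luminescence cut by over half; inconclusive = some wells, but at most half, below -50%; inactive = no replicate well below -50%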;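 note: luciferase reports HSF-1 transcriptional activity via heat shock element; 0% = median of DMSO wells and -100% = zero luminescence signal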
MPTP block: mitochondrial permeability transition pore inhibitors, primary screen, biochemical, isolated mouse mitochondria, absorbance; Ca2+ swelling absorbance, 30 min; inhibition, % at 10 µM; 360,000 compounds, 1.4% hits;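 active = inhibition of 50% or more, scaled per plate between neutral and stimulator controls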;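 note: 0% = DMSO wells given calcium and 100% = 1 mM EGTA wells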
HSP90 inh: HSP90 inhibitors, primary screen, cell lysate, luminescence; Rabbit reticulocyte lysate, luciferase refolding luminescence, 3 h; inhibition, % at 5.6 µM; Heat shock protein HSP 90 (rabbit reticulocyte lysate; luciferase refolding); 290,000 compounds, 0.91% hits;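 active = inhibition above the screen-wide mean plus 3 SD, computed separately per campaign, cut at about 16% in these data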;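 note: 0% = DMSO wells and 100% = 60 µM geldanamycin wells; inhibitors lower the luminescence because luciferase stays unfolded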
dFosB act-2: activators of mouse delta FosB DNA binding, confirmation, biochemical, fluorescence polarization, TAMRA-CDK5 oligo, cherry-picked samples | purified delta FosB; normalised: neutral wells 0, positive control 100 | 2,400 tested, under 10 active | shares compounds with dFosB act-1 | activation, % at 24.9 µM;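 active = highest replicate activation at or above 34% and every replicate reaching that threshold; inconclusive = meets only one of the two criteria; inactive = meets neither criterion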;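 note: higher polarization means more probe DNA bound by delta FosB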
* marks the source's active call; other numbers are inactive results; ? = inconclusive; . = no result given; ! = a repeat was not active. Hits are enriched below; roughly 4.9% of the tested compounds scored in any of these assays.

SMILES	Platelet DG rel	HSF-1 act	dFosB act-1	HSF1 inh	MPTP block	HSP90 inh	dFosB act-2
O=C(Nc1cccc(S(=O)(=O)N2CCCCC2)c1)c1c2c(nc3ccccc13)CCN(Cc1ccccc1)C2	-23.7	17.1	51.7*	2.1	-1.8	3.1	-1.9
O=C1CC(N2CCSCC2)C(=O)N1c1ccc(F)cc1 (configuration not stated)	12.6	-0.9	7.5	1.3	2.1	0.1	.
Cc1cc(C)n(CC(=O)NNC(=O)CCCOc2ccc(Cl)cc2C)n1	-14.4	-7.5	34.0*	-1.2	2.2	-0.2	3.8
Cc1cccc(N2C(=O)c3ccc(C(=O)Nc4ccccn4)cc3C2=O)c1	2.1	-0.6	62.0*	0.5	-0.2	-5.2	4.6
Cc1cc(C)cc(NC(=O)Cn2nnc(C(=O)NCc3ccc4c(c3)OCO4)c2N)c1	-1.3	0.3	76.9*	-0.3	3.9	-2.1	1.8
CCOc1cc(/C=N/NC(=O)Cn2nc([N+](=O)[O-])cc2C)ccc1OCc1ccc(F)cc1	2.3	-2.9	35.3*	5.9	0.5	-0.8	2.2
O=C(N/N=C/c1cn(-c2ccccc2)nc1-c1ccccc1)c1ccco1	2.0	15.6	-15.4	-1.2	5.8	-1.1	.
CCOC(=O)[C@]12CCC=C1N(Cc1ccco1)C(=O)[C@H](CC(=O)NCc1ccccc1)C2	.	.	.	.	-0.4	.	.
CC(=O)/C(=C/N(C)C)Sc1ccc(C)cc1	-1.9	-8.2	-8.0	-14.9	11.5	2.8	.
CNS(=O)(=O)c1cccc(C(=O)OCC(=O)Nc2ccc3ccccc3c2)c1	.	.	-3.0	.	-0.1	.	.
COc1ccc2sc(/C=C/c3ccccc3O)[n+](C)c2c1	.	.	65.1*	.	6.4	-0.3	8.2
CN(CC(=O)N1CCCC1)S(=O)(=O)c1ccc2ccccc2c1	-3.4	14.7	4.8	4.7	-0.4	0.6	.
CC(C)(C)c1ccc(OCCNCc2ccccc2)cc1	4.1	6.4	-5.4	7.9	7.8	-5.2	.
Cc1cc(C(=O)Nc2cccc(C(=O)O)c2)c(C)o1	6.0	6.9	-1.6	3.5	-0.4	4.6	.
Cc1ccc2c(C)c(C(=O)N(Cc3ccc(F)cc3)C3CCS(=O)(=O)C3)oc2c1 (configuration not stated)	-16.2	18.3	0.5	0.7	-0.4	-2.1	.
COc1ccccc1NC(=O)C(C)OC(=O)c1cc2ccccc2[nH]1 (configuration not stated)	.	.	-8.4	.	-1.5	.	.
O=C1C=C(c2ccccc2)C(c2ccccc2)C1 (configuration not stated)	.	.	-8.5	.	0.5	.	.
Nc1nccc(-c2cc(-c3ccc(Cl)cc3Cl)no2)n1	22.1	44.0	93.1*	27.5	1.7	-0.4	-15.4
Cc1sc2ncn(CC(=O)NCc3ccco3)c(=O)c2c1-c1ccccc1	4.4	1.6	-10.1	-1.1	2.1	-4.8	.
CCOC(=O)c1c(NC(C)=O)sc2c(O)cccc12	-0.9	5.0	-3.2	3.6	8.0	-1.8	.
Cc1cc2oc(C(=O)Nc3nonc3C)c(C)c2cc1Cl	3.1	7.4	46.2*	8.6	-1.2	-1.7	2.5
CC(C)(C)c1ccc(C(=O)Cn2nc(C(=O)O)c3ccccc3c2=O)cc1	-24.8	22.7	29.2*	0.6	1.1	4.5	5.9
O=C(NC(=S)NCc1cccnc1)c1cc(Br)ccc1Cl	-2.3	1.7	-4.7	-6.3	0.5	-2.3	.
COc1ccc(CNC(=S)Nc2ccccc2)cc1Cl	-9.4	19.6	-1.1	10.4	1.4	9.3	.
O=C(CSc1ccc(-c2ccc3c(c2)OCO3)nn1)Nc1nccs1	1.4	10.3	35.7*	14.2	4.4	2.9	-4.2
SMILES	Platelet DG rel	HSF-1 act	dFosB act-1	HSF1 inh	MPTP block	HSP90 inh	dFosB act-2
Cc1ccc(N/C=C/C(=O)c2ccc(C)cc2)cc1	-2.8	3.7	-9.1	2.7	1.5	4.0	.
Cc1cc(C)n(CC(=O)NNC(=O)CCCOc2ccc(Cl)c(C)c2)n1	-16.9	6.1	20.8*	-2.6	-0.7	-0.2	-1.6
Cc1cc(C)nc(N(C#N)CN2C(=O)c3ccccc3C2=O)n1	5.9	12.0	0.4	2.3	-0.6	0.2	.
CC(=O)Nc1cccc(NC(=O)Nc2cccc(Cl)c2C)c1	-6.9	1.0	22.1*	4.1	2.2	2.6	-0.8
Cc1ccc2c(c1)CC(C)N2S(=O)(=O)c1nnc(NC(=O)CC(C)C)s1 (configuration not stated)	-5.1	-6.3	26.7*	-2.1	0.0	7.1	1.2
CN1CCc2cc3c(c4c2[C@H]1[C@H](O)c1ccccc1-4)OCO3	3.9	15.7	31.6*	6.2	-0.5	6.7	-0.8
Cc1cccc(C)c1NC(=O)c1cc2c(=O)c3ccccc3oc2nc1C(F)(F)F	4.0	-1.5	49.8*	8.6	2.3	-2.6	-10.0
O=C(N/N=C/c1ccc2c(c1)OCO2)c1ccc(NC(=O)c2ccccc2Cl)cc1	4.2	8.9	22.6*	1.5	1.1	-6.6	-4.7
CC(=O)c1c(C)[nH]c(C(=O)OCC(=O)Nc2cc(S(=O)(=O)N3CCCC3)ccc2Cl)c1C	-31.9	-9.3	8.9	2.9	22.9	0.1	.
Nc1nonc1-n1nnc(C(=O)N/N=C/c2ccccc2Cl)c1COc1ccc(F)cc1	-5.5	9.1	26.8*	2.6	8.6	1.0	1.7
COCCn1c(=NC(=O)/C=C/c2ccccc2Cl)sc2cc(NC(C)=O)ccc21	2.8	43.7	26.5*	11.4	5.9	5.0	-2.2
O=C(CSc1n[nH]c(-c2ccco2)n1)Nc1sc2c(c1C(=O)Nc1ccccc1)CCCC2	-0.2	11.8	25.2*	10.0	5.0	-2.2	0.6
Cc1ccc(CC(=O)Nc2ccc(F)c([N+](=O)[O-])c2)cc1	-0.4	-5.3	1.8	2.5	-0.7	-5.5	.
O=C(CSc1nc(-c2ccccc2)cc(C(F)(F)F)n1)NCc1cccs1	-22.4	12.7	26.8*	2.0	-1.2	-0.1	0.7
CC(C)(C)NC(=O)C(c1ccc(C#N)cc1)n1c(=O)c(-c2cc3ccccc3[nH]2)nc2ccccc21 (configuration not stated)	.	.	.	.	4.7	.	.
Cc1nn(-c2ccc(Cl)cc2)c(N)c1C(O)(CSc1nccn1C)C(F)(F)F (configuration not stated)	.	.	-9.3	.	6.8	-4.9	.
O=C(c1ccc(F)cc1)c1cnc(Nc2ccccc2)s1	-4.2	36.0	-1.0	17.1	0.3	-2.6	.
CCOC(=O)c1c(C)nc2sc(C(=O)Nc3ccc(C(C)=O)cc3)c(N)c2c1-c1ccc(OC)cc1	4.2	-8.9	18.7*	-15.1	3.2	2.3	-0.5
